Compound activity as filed in PubChem.
Rab9 promoter act: qHTS Assay for Rab9 Promoter Activators; Huh7 Rab9 promoter-luciferase reporter, luminescence, 24 h; Potency, µM (doses to about 9.22 µM), without a hit: top-dose activation, negative = inhibition, hits mostly activators; 320,000 tested, 2.8% active; AID 485297, 2010; further: % of control where 0% means no effect; nearly all actives have a fitted effect of over 60% in size
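Huh7 reporter line, Rab9 promoter upstream of luciferase. Compound exposure 24 h at 37 °C in reduced-serum medium with 10% FBS. Read-out: luminescence.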
KinaseGlo FLuc: Counterscreen for Luciferase (Kinase-Glo TM) Inhibition; Luciferin 4-monooxygenase (Photuris pensylvanica), Q27757; Kinase-Glo luciferase, ATP luminescence, 8 min; Potency, µM (titrated, usually from 38.3 µM), for the others: at the top dose activity change, negative = inhibition, actives largely listed as inhibitors; 200,000 tested, 0.28% active; further: on the % scale 0 is the no-effect control and ±100 the full control effect; nearly all actives have a fitted effect of over 60% in size
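Inhibition of Kinase-Glo luciferase light generation was assessed at 10 uM ATP in pH 7.2 imidazole buffer, with luminescence measured after eight minutes at ambient temperature.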
ELG1 genotox: qHTS screen for small molecules that induce genotoxicity in human embryonic kidney (HEK293T) cells expressing luciferase-tagged ELG1; HEK293T ELG1-luciferase reporter, luminescence, 16 h; Potency, µM (top dose mostly 46 µM), for the others: top-dose activity change, positive = activation, usual class: activators; 330,000 tested, 1.3% active; AID 504466, 2011; further: % of control where 0% means no effect; nearly all actives have a fitted effect of over 60% in size
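16 hr compound incubation (37 °C, 5% CO2) of HEK293T cells carrying luciferase-tagged ELG1; luciferase then measured by ONE-Glo luminescence after 30 min at RT.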
SMN2 splice enh: qHTS Assay for Enhancers of SMN2 Splice Variant Expression; 210,000 tested, 2.8% active; AID 1458, 2008; Potency, µM (highest dose often 46.1 µM), without a hit: at the highest dose activity change, positive = activation, usual class: activators; HEK293 SMN2-luciferase splicing reporter, luminescence, 30-36 h; further: % of control where 0% means no effect; nearly all actives have a fitted effect of over 55% in size
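HEK293 cells carry an SMN2 […]–luciferase reporter in which exon 7 inclusion puts luciferase in frame. Cells were plated 10-12 h before compound addition, then incubated 30-36 h at 37C. ONE-Glo luminescence was read; sodium butyrate at 4.5 mM final served as control.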
NPC1 prom act: qHTS Assay for NPC1 Promoter Activators; Huh7 NPC1 promoter luciferase reporter, 24 h; Potency, µM (doses to about 9.22 µM), for the others: top-dose activation, most hits filed as activators; 320,000 tested, 2.4% active; AID 485313, 2010; further: % of control where 0% means no effect; nearly all actives have a fitted effect of over 60% in size
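Luminescence read-out of NPC1 promoter-driven luciferase in stably transfected Huh7 cells; compounds delivered in DMSO and left 24 h at 37C, 5% CO2, qHTS titration format.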
FLuc modulator: qHTS profiling assay for firefly luciferase inhibitor/activator using purifed enzyme and Km concentrations of substrates (counterscreen for miR-21 project); Luciferin 4-monooxygenase (Photinus pyralis), P08659; purified FLuc, Km substrates, luminescence inhibition; 360,000 tested, 6.9% active; AID 588342, 2011; Potency, µM (titrated, usually from 57.5 µM), for the others: top-dose activity change, negative = inhibition, actives largely listed as inhibitors;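 further: plate controls were vehicle for no effect and reference inhibitor for full effect; nearly all actives have a fitted effect of over 55% in size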
Target sequence (P08659 whole entry, looked up): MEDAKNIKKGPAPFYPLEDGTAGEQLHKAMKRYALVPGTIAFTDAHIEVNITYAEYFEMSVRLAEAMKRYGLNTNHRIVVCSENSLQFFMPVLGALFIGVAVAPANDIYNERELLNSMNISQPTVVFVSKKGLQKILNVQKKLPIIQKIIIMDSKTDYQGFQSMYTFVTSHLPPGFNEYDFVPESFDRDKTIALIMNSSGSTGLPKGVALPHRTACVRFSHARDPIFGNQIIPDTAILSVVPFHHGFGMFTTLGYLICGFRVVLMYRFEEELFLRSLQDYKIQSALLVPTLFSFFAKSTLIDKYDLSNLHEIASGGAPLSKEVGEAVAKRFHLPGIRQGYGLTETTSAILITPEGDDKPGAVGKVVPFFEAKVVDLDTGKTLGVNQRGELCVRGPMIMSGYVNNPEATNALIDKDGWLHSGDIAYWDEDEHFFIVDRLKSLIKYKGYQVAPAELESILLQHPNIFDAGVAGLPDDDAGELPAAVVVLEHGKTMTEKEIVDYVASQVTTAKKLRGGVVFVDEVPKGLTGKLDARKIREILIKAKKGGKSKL
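Biochemical qHTS of compounds, final roughly 60 µM downward over six points, against 10 nM purified firefly luciferase using Km concentrations of substrates (10 uM D-luciferin, 10 uM ATP) in Tris acetate pH 7.5 buffer; luminescence output.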
* hit, by the source's call; ? = inconclusive; . = no result given; ! = not active in a repeat; [ ] = remark or other dose. Compounds with a hit are over-represented: about 7.5% of the library has one in this group of screens. The call rests on the fitted dose curve; in most records, active means well fitted curve in the direction sought with a large enough effect; inconclusive means small, poorly fitted or top-dose-only effect, or another doubt; inactive means no such curve, though single readings can be large; an effect the other way counts as inactive or inconclusive. Potency means the concentration at half of the fitted maximal effect.

SMILES | Rab9 promoter act | KinaseGlo FLuc | ELG1 genotox | SMN2 splice enh | NPC1 prom act | FLuc modulator
O=C(Nc1nc2ccc(F)cc2s1)c1ccccn1 | 0.089µM* | 11µM* | ? | -54% | ? | 0.54µM*
N=C1SCC(=O)N1/N=C/c1ccccc1 | 1% | -7% | -20% | -33% | 0% | 5.4µM*
COc1ccc(S(=O)(=O)Nc2ccc(N3CCOCC3)cc2)cc1 | 1% | . | -4% | . | 0% | 1%
Cn1c(C(=O)NCc2ccccn2)cc2c(=O)n3ccccc3nc21 | 2µM* | 2% | ? | 14µM* | ? | 15µM*
Brc1cccc(OCCCNC2CCCC2)c1 | -12% | . | -5% | . | 0% | 1%
N=C(N)c1ccc(/C=C/c2ccc(C(=N)N)cc2O)cc1 | -3% | . | 1% | . | -2% | 0%
Oc1c(N=Nc2ccccc2)sc2ccccc12 | 3.2µM* | . | 2.3µM* | . | ? | 0.38µM*
Oc1cc2c(cc1O)[C@@H](c1ccccc1)CNCC2 | -3% | 0% | -2% | -29% | 0% | 4.8µM*
CCOc1ccc(-n2c(C)nc3cc(C(=O)NC4CCCC4)ccc32)cc1 | . | . | . | . | . | -12%
O=C(N/N=C/C1CC2CCC1C2)C1CC1 (configuration not stated) | -5% | . | 2% | . | 3% | 0%
Cc1ccc(N2C(=O)c3ccccc3NC2c2ccccc2O)cc1 (configuration not stated) | 0.89µM* | . | ? | . | 2.5µM* | ?
Cc1ccc(-c2csc(/C(C#N)=C(\O)CCl)n2)cc1 | ? | 9% | 17% | -4% | 23% | 11µM*
O=C1NN(c2cccc(Br)c2)C(=O)/C1=C\c1ccc(O)cc1 | -2%[1.84 µM] | . | 0% | . | 1% | 15µM*
CCC(C)NC(=O)c1cc(-c2ccc3c(c2)OCO3)on1 (configuration not stated) | 0.45µM* | . | ? | . | 0.89µM* | 3.4µM*
CC(=O)c1ccc(NC(=O)c2cc(Cl)sc2Cl)cc1 | 2.2µM* | -1% | ? | 13µM* | 2.8µM* | 15µM*
CCOc1ccc2c(c1)nc(SCC(=O)c1cccs1)n2C | 25% | -3% | ? | 23% | ? | 12µM*
Cc1cccc(NC(=O)COc2ccccc2)c1 | 13% | 2% | ? | 17% | 2% | 3%[2.3 µM]
CC(C)c1ccc(/C=N/Nc2ccc(C(=O)O)cc2)cc1 | -23% | 0% | ? | -71% | -23% | 0.19µM*
CN1CCCC1CCNc1ccc2c(=O)c3ccccc3oc2c1 (configuration not stated) | ? | . | ? | . | ? | 11µM*
COC(=O)c1ccc(NC(=O)CSCC(=O)OCC(=O)c2ccc(Br)cc2)cc1 | 1% | -2% | 0% | -11% | -3% | 12µM*
COC(=O)c1ccsc1NC(=O)c1ccc2c(c1)OCCO2 | 17% | . | 14% | . | -1% | 19µM*
O=C(C=C=Nc1ccccc1)C(=O)N=C=Cc1ccccc1 | -36% | . | ? | . | -13% | 4.8µM*
COC(=O)c1ccc(COc2ccc(NC(C)=O)cc2)o1 | -1% | . | 2% | . | -6% | 1%
Cc1ccc2c(c1)cc(C(=O)Nc1ccc(F)cc1F)n2C | . | . | . | . | . | -3%
CC(=C/c1ccc(C(C)C)cc1)/C=N/NC(=O)CSc1ccccn1 | 2.8µM* | -2% | ? | 3%[1.84 µM] | ? | ?
SMILES | Rab9 promoter act | KinaseGlo FLuc | ELG1 genotox | SMN2 splice enh | NPC1 prom act | FLuc modulator
CC1=NOC(=O)/C1=C\c1ccc(-c2ccc(Br)cc2C(=O)O)o1 | -3% | . | 3% | . | 0% | ?
Cc1cc(NC(=O)c2cccs2)ncc1NC(=O)C(C)(C)C | 1.4µM* | . | 4.1µM* | . | 0.89µM* | 11µM*
O=C(NCc1cccnc1)C(=O)Nc1nc2ccccc2s1 | 22% | 0% | ? | -13% | 14% | 15µM*
Cc1noc(C)c1COC(=O)c1csc2c1CCCC2 | -1% | . | -3% | . | -5% | -5%
O=C(Nc1cccnc1)c1ccc(COc2ccccc2Br)o1 | -2% | -2% | 13% | -40% | -2% | ?
CCOC(=O)c1csc(COc2ccc(OC)cc2)n1 | 0.45µM* | . | 9% | . | 0.45µM* | ?
Cc1ccc2nc(-c3ccc(NC(=O)COC(=O)c4ccco4)cc3)sc2c1 | 0.32µM* | 4% | 2.9µM* | 2.2µM* | 0.45µM* | 11µM*
COc1ccc(/C=N\NC(=O)c2cccc(Br)c2)c(OC)c1 | 1% | -3% | -3% | . | -3% | 4%
Cc1cc(/C([O-])=C(/C(=S)Nc2ccc(F)cc2)[n+]2ccccc2)c(C)n1-c1ccc(F)cc1 | 22% | -2% | 5% | 2% | 11% | ?
COc1cc(/C=N/Nc2ccc(C(F)(F)F)cn2)ccc1O | 11% | 1% | 16% | 25% | 1% | ?
CN(C)CCNc1c2c(nc3nnnn13)CCCC2 | 1% | -4% | 18% | 1% | -1% | 0%
CCN(CC)S(=O)(=O)c1ccc2oc(C(=O)N(C)Cc3ccccc3)c(C)c2c1 | . | . | . | -14% | . | 0%
C[C@]12CCC(=O)CC1=CCC1C3CC=C(C#N)[C@@]3(C)CC[C@@]12O (some centres not stated) | 0% | . | -1% | . | 2% | -1%
O=C(Nc1ccc2c(c1)OCCO2)C(=O)NC1CC1 | 2.8µM* | . | ? | . | ? | 4.8µM*
CC(=O)c1ccc(OCc2cc(C(=O)N3CCC(Oc4ccccc4C)CC3)no2)cc1 | ? | . | 15% | . | ? | 19µM*
O=C1c2cccc3cccc(c23)C(=O)N1CCc1ccccc1 | ? | -1% | 4% | 14µM* | 26% | 13µM*
CC(C)CNC(=S)NNC(=O)c1csc2c1CCC(C)C2 (configuration not stated) | 4% | 0% | -5% | -14% | 0% | 1%
Cc1cc(NS(=O)(=O)c2ccc(NC(=O)/C=C/c3c(F)cccc3Cl)cc2)no1 | 0% | . | 5% | . | 1% | ?
Cc1ccc(NC(=O)CNC(=O)c2ccco2)c(Cl)c1 | 9% | . | ? | . | 16% | -15%
COC(=O)c1ccc(/C=C/c2ccc3cccc(OC(C)=O)c3n2)cc1 | 3.5µM* | ? | ? | 16µM* | 4µM* | 3.8µM*
CCOc1ccccc1N1CCN(S(=O)(=O)c2cc(C)ccc2OC)CC1 | 2.5µM* | -4% | ? | . | ? | 17µM*
C=CCNc1nc(NCc2ccccc2)c(C#N)c2c1CN(C)CC2 | 2% | -1% | -3% | 22µM* | -5% | 1%
NC(=O)C1CCN(CC(=O)NC(=O)NC2CCCC2)CC1 | -1% | -1% | 1% | -11% | -1% | -1%
